HSF1 inh: HSF1 inhibitors in luciferase reporter cells, primary screen, cell-based, NIH3T3, luminescence; NIH3T3-HGL HSE-luciferase, MG132-induced, luminescence 8 h; stronger effect = lower value; activity change, negative = inhibition, % at 7.5 µM (by protocol); 300,000 tested, 0.77% active;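 active = more than half of replicate wells show activity change below -50%, luminescence cut by over half; inconclusive = some wells, but at most half, below -50%; inactive = no replicate well below -50%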;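 note: luciferase reports HSF-1 transcriptional activity via heat shock element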
Wnt bcat act: Wnt/beta-catenin pathway activators, primary screen, cell-based, plate reader, single point; Wnt/beta-catenin reporter cell assay, activator; activation, % at 9.35 µM; 300,000 tested, 1.2% active; in the data active = activation above about 30%, passing the limit was not always enough; inconclusive = no clear call, values can overlap the other calls
HSF1 activator: HSF-1 activators, primary screen, NIH3T3-HGL cells, MG132 stress, luminescence, single point; NIH3T3-HGL HSF-1 luciferase reporter, 8 h; 100% = twice DMSO control signal; activation, % at 9 µM; 300,000 tested, 1.7% active; AID 504408, 2011;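 active = mean replicate activation of at least 50% with a set share of replicates each reaching 50%; inconclusive = only one of those two conditions met; inactive = mean below 50% and too few replicates reaching it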
esBAF inh: Bmi1 luciferase reporter increase in mESCs, primary screen, esBAF inhibitor project, mouse ES cells, Bmi1 luciferase knock-in, single point. 24 h; 100% = twice the neutral-well signal. reporter increase, % at 12.5 µM. 350,000 tested, 2% active. AID 602393, 2012; in the data active = activation above about 40%; inconclusive = no clear call, values can overlap the other calls;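 note: a rise in the Bmi1 reporter signal indicates esBAF inhibition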
MITF TRPM1 HTS: activators of MITF-driven TRPM1 promoter reporter, primary screen, cell-based, SK-MEL-5, luciferase, single point | SK-MEL-5 TRPM1-promoter luciferase, 24 h; % of positive control, neutral wells = 0 | activation, % at 12.5 µM | 300,000 tested, 0.75% active | AID 588334, 2011;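 active = mean activation of at least 80% with every replicate also reaching 80%; inconclusive = mean reaches 80% but some replicate falls short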
Numbers stand for hits; i = inactive; ? = inconclusive; nt = no result shown. Hits are enriched below; roughly 3.9% of the tested compounds scored in any of these assays.

SMILES	HSF1 inh	Wnt bcat act	HSF1 activator	esBAF inh	MITF TRPM1 HTS
N=c1c(C(=O)NC2CCCC2)cc2c(=O)n3ccccc3nc2n1Cc1ccccc1	-91	i	i	i	i
C[C@@H]1CN([C@@H](C)CO)C(=O)c2cc(NS(=O)(=O)c3cn(C)cn3)ccc2O[C@@H](C)CCCCO[C@H]1CN(C)Cc1ccccc1	nt	nt	nt	i	nt
CO[C@H]1CN(C)C(=O)c2ccc(NC(=O)C3CCCCC3)cc2OC[C@H](C)N(Cc2nccs2)C[C@H]1C	nt	nt	nt	i	nt
O=C(NC(=S)Nc1ncccn1)c1ccc(Cl)cc1Cl	i	i	64.3	nt	i
Cc1ccc(-n2c(C)nc3ccsc3c2=O)cc1	i	i	i	i	i
O=CN(/C=C1\Sc2ccccc2C1=O)Cc1ccccc1	i	i	i	51	i
Cc1ccc(S(=O)(=O)Nc2cccc3c2O[C@@H](CN(C)S(C)(=O)=O)[C@@H](C)CN([C@@H](C)CO)C3=O)cc1	nt	nt	nt	i	nt
C[C@@H]1CCCCO[C@@H](CN(C)Cc2ccc3c(c2)OCO3)[C@@H](C)CN([C@@H](C)CO)C(=O)c2cc(N(C)C)ccc2O1	nt	nt	nt	i	nt
O=C(NCCc1ccc(O)c(O)c1)C1COc2ccccc2O1 (stereo unspecified)	i	i	120.8	i	i
C=CCn1cnc2c(nnn2-c2ccc(C)c(C)c2)c1=O	i	i	i	nt	110.4
Cc1cccc(-c2cc(C(=O)NCc3ccccn3)c3ccccc3n2)c1	i	i	i	nt	i
O=C(CCl)N(c1ccccc1)c1c[nH]c2ccccc12	i	nt	i	nt	i
COc1ccc(CN(C)C[C@@H]2Oc3ccc(NS(=O)(=O)c4ccc(F)cc4)cc3C(=O)N([C@H](C)CO)C[C@H]2C)cc1	nt	nt	nt	i	nt
CCNC(=O)C[C@H]1CC[C@H]2[C@@H](COc3ccc(NC(=O)c4ccccc4)cc3C(=O)N2C)O1	nt	nt	nt	i	nt
CC1CC2C3CCC4=CC(=O)C=CC4(C)C3(F)C(O)CC2(C)C1(O)C(=O)CO (stereo unspecified)	-54.1	i	i	i	i
C[C@@H]1CCCCO[C@H](CN(C)Cc2ccncc2)[C@H](C)CN([C@@H](C)CO)C(=O)c2cc(N(C)C)ccc2O1	nt	nt	nt	i	nt
Cc1ccc(S(=O)(=O)N(C)C[C@H]2OCCCC[C@@H](C)Oc3ccc(NS(=O)(=O)c4c(C)noc4C)cc3C(=O)N([C@@H](C)CO)C[C@H]2C)cc1	nt	nt	nt	i	nt
Cc1ccc(OCc2nc(-c3cccs3)no2)c([N+](=O)[O-])c1	i	i	104	nt	i
CCCCc1ccc(-c2ccc(Br)cc2)nc1	i	i	58	i	i
O=[N+]([O-])c1ccccc1-c1ccc(C(=S)N2CCCC2)o1	i	i	?	44	i
Cc1nn(-c2ccc(N3CCCCC3)nn2)c(C)c1CCC(=O)Nc1ccc(F)cc1	i	i	i	i	i
Clc1ccccc1-c1ncc2ccccn12	i	36	168	nt	i
COc1ccccc1-c1ccc(NC2CCCC2)nn1	i	nt	i	63	i
CC1(C)NC(=O)N(CCCOc2ccccc2Br)C1=O	i	i	52	i	i
CC1(C)NC(=O)N(CCCCOc2ccccc2[N+](=O)[O-])C1=O	i	nt	i	nt	nt
SMILES	HSF1 inh	Wnt bcat act	HSF1 activator	esBAF inh	MITF TRPM1 HTS
COc1ccc(CCNc2ncccc2C#N)cc1OC	i	i	i	54	i
CCn1c(=O)n(CC)c2cc(N3CCCC3)c(NC(=O)c3ccccc3OC)cc21	i	i	i	i	i
Oc1c(N=Nc2ccc(F)cc2)ccc2ccccc12	i	i	i	i	nt
Cc1ccc(NC(=O)C2Cc3ccccc3O/C2=N\O)cc1C (stereo unspecified)	i	i	i	?	i
CN1C(=O)C2(N=c3ccccc3=N2)c2ccccc21	i	i	i	41	i
CCOc1ccc(/C=N/NC(=O)c2nnn(-c3nonc3N)c2CN2CCC(C)CC2)cc1	i	i	i	i	i
C[C@@H]1CN([C@@H](C)CO)S(=O)(=O)c2ccc(C3=CCCC3)cc2O[C@H]1CN(C)C(=O)c1ccncc1	nt	nt	nt	i	nt
O=C(Nc1ccc(N2CCCCC2)cc1)c1ccc(F)cc1	i	i	i	i	nt

Bioassay records deposited in PubChem by Broad Institute.
